From PubChem BioAssay (NCATS)
Results filed as inconclusive are left out. The source made the active and inactive calls. Calls follow the shape of the dose curve; as a rule, active = well fitted cell-killing curve with a large enough effect; inconclusive = small, poorly fitted or top-dose-only effect, or effect the other way; inactive = flat fitted curve, though single readings scatter.

Assays:
Test in all cases: Primary qHTS to identify gynecologic anti-cancer compounds using libraries of approved drugs and bioactive compounds (AID 1345084); also: nearly all actives have a fitted effect of over 55% in size
Conditions in all cases: Gynecologic cancer cell panel viability, ATPlite luminescence, 48 h; series mostly up to 57.5 µM
SKOV3 = test system: SKOV3
How it was run: (§1)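 Cell viability after 48 h drug treatment, ATPlite luminescence readout; five doses.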

Tov-21-G = test system: Tov-21-G
How it was run: as §1

Tov112D = test system: Tov112D
How it was run: as §1
% is scaled to controls: 0 for no effect and ±100 for the full control effect.

C=CC1(C)C=C2C(O)CC3C(C)(C(=O)O)CCCC3(C)C2CC1 (centres undefined)
inactive: Potency (SKOV3) | Potency (Tov-21-G) | Potency (Tov112D)

C=CC1C(O[C@@H]2O[C@H](CO)[C@@H](O)[C@H](O)[C@H]2O)OC=C(C(=O)OC)C1Cc1nccc2c1[nH]c1ccccc12 (some centres undefined)
inactive: Potency (SKOV3) | Potency (Tov-21-G) | Potency (Tov112D)

CC(C)(C)NCc1cc(Nc2ccnc3cc(Cl)ccc23)c2c(c1O)CCCC2
inactive: activity change, negative = cytotoxicity (SKOV3) 4.41% [at 0.462 µM] | activity change, negative = cytotoxicity (Tov-21-G) 8.34% [at 0.462 µM] | activity change, negative = cytotoxicity (Tov112D) 20.2% [at 0.462 µM]

C[C@@H]1O[C@@H](O[C@H]2[C@H](O[C@H]3[C@H](O[C@H]4CC[C@@]5(CO)C(CC[C@]6(C)C5CC=C5C7CC(C)(C)C[C@@H](O)[C@]7(C)CC[C@]56C)C4(C)C)O[C@H](C(=O)O)[C@@H](O)[C@@H]3O)OC[C@@H](O)[C@@H]2O)[C@H](O)[C@H](O)[C@H]1O (some centres undefined)
inactive: activity change, negative = cytotoxicity (SKOV3) 0.621% [at 11.6 µM] | activity change, negative = cytotoxicity (Tov-21-G) 0.307% [at 11.6 µM] | activity change, negative = cytotoxicity (Tov112D) -0.127% [at 11.6 µM]

CC1CCCC2OC2C(=O)c2c(O)cc(O)cc2CC(=O)O1 (centres undefined)
inactive: Potency (SKOV3) | Potency (Tov-21-G) | Potency (Tov112D)

C[C@@H]1O[C@@H](O[C@H]2[C@H](OC(=O)C34CCC(C)(C)CC3C3=CCC5C6(C)CC(O)C(O[C@@H]7O[C@H](CO)[C@@H](O)[C@H](O)[C@H]7O)C(C)(C(=O)O)C6CCC5(C)C3(CO)CC4)O[C@H](C)[C@H](O)[C@@H]2O)[C@H](O)[C@H](O)[C@H]1O[C@@H]1OC[C@@H](O)[C@H](O)[C@H]1O (some centres undefined)
inactive: activity change, negative = cytotoxicity (SKOV3) 7.96% [at 11.6 µM] | activity change, negative = cytotoxicity (Tov-21-G) 2.58% [at 11.6 µM] | activity change, negative = cytotoxicity (Tov112D) 2.79% [at 11.6 µM]

O=C(C1CC1)N1CC[C@@H](Cc2n[nH]c(=O)n2-c2ccc(-c3ccc4occc4c3)cc2)C1
inactive: Potency (SKOV3) | Potency (Tov-21-G) | Potency (Tov112D)

COC1CC(OC2CCC3(C)C(=CCC4C3CCC3(C)C(C(C)O)CCC43O)C2)OC(C)C1OC1OC(C)C(OC2OC(COC3OC(COC4OC(CO)C(O)C(O)C4O)C(O)C(O)C3O)C(O)C(O)C2O)C(OC)C1O (centres undefined)
inactive: activity change, negative = cytotoxicity (SKOV3) 0% [at 11.6 µM] | activity change, negative = cytotoxicity (Tov-21-G) -5.94% [at 11.6 µM] | activity change, negative = cytotoxicity (Tov112D) -0.956% [at 11.6 µM]

C=C1C[C@@]23CC[C@@H]4[C@](C)(C(=O)O)CCC[C@@]4(C)C2=CC[C@H]1C3
inactive: Potency (SKOV3) | Potency (Tov-21-G) | Potency (Tov112D)

NCCCC[C@H](NC(=O)[C@@H]1Cc2ccccc2CN1C(=O)CCC(=O)c1ccccc1)C(=O)NCC(c1ccccc1)c1ccccc1
inactive: Potency (SKOV3) | Potency (Tov-21-G) | Potency (Tov112D)

C=C(C)C(C)C1OC23CC4(CO2)C(CCC2C5(C)CCC(OC6OCC(O)C(OC7OC(CO)C(O)C(OC8OCC(O)C(O)C8O)C7O)C6OC6OC(CO)C(O)C6O)C(C)(C)C5CCC24C)C3C(C)(O)C1OC(C)=O (centres undefined)
inactive: activity change, negative = cytotoxicity (SKOV3) 3.59% [at 11.6 µM] | activity change, negative = cytotoxicity (Tov-21-G) 1.52% [at 11.6 µM] | activity change, negative = cytotoxicity (Tov112D) 5.61% [at 11.6 µM]

C1CCN2CC3C[C@@H](CN4CCCC[C@@H]34)[C@H]2C1
inactive: Potency (SKOV3) | Potency (Tov-21-G) | Potency (Tov112D)

CC1CC(=O)C2=C(O1)OC1(C)CCC3C(C)(C)C=CC(=O)C3(C)C1C2 (centres undefined)
inactive: Potency (SKOV3) | Potency (Tov-21-G) | Potency (Tov112D)

COc1cccc2c1CCC[C@H]2CN(C)CCc1ccc2ccoc2c1
inactive: Potency (SKOV3) | Potency (Tov-21-G) | Potency (Tov112D)

CC1(C)CC[C@]2(C(=O)O)CC[C@]3(C)C(=CCC4[C@@]5(C)C[C@@H](O)[C@H](O)C(C)(C)C5CC[C@]43C)[C@@H]2[C@@H]1O (some centres undefined)
inactive: Potency (SKOV3) | Potency (Tov-21-G) | Potency (Tov112D)

CC(C)=CCC[C@](C)(O[C@@H]1O[C@H](CO[C@@H]2OC[C@@H](O)[C@H](O)[C@H]2O)[C@@H](O)[C@H](O)[C@H]1O)[C@H]1CC[C@]2(C)[C@@H]1[C@H](O)C[C@@H]1[C@@]3(C)CC[C@H](O[C@@H]4O[C@H](CO)[C@@H](O)[C@H](O)[C@H]4O[C@@H]4O[C@H](CO)[C@@H](O)[C@H](O)[C@H]4O)C(C)(C)[C@@H]3CC[C@]12C
inactive: Potency (SKOV3) | Potency (Tov-21-G) | Potency (Tov112D)

C/C(=C/CO)CC[C@@H]1[C@@]2(C)CCC[C@](C)(C(=O)O)C2CC[C@@]1(C)O (some centres undefined)
inactive: Potency (SKOV3) | Potency (Tov-21-G) | Potency (Tov112D)

C=C1CC[C@H]2[C@@H](/C=C(\C)C(=O)[C@@]3(OC(C)=O)C[C@H](C)[C@H](OC(C)=O)[C@@H]3[C@H]1OC(C)=O)C2(C)C
inactive: Potency (SKOV3) | Potency (Tov-21-G) | Potency (Tov112D)
